Results filed as inconclusive are left out. Calls of active or inactive are those of the source. Calls come from the whole dose curve; as a rule, active = well fitted cell-killing curve with a large enough effect; inconclusive = small, poorly fitted or top-dose-only effect, or effect the other way; inactive = flat fitted curve, though single readings scatter.
Columns and labels:
Experiment in all cases: Primary qHTS to identify gynecologic anti-cancer compounds using libraries of approved drugs and bioactive compounds (AID 1345084); note: nearly all actives have a fitted effect of over 55% in size
C33A = details: Gynecologic cancer cell panel viability, ATPlite luminescence, 48 h; series mostly up to 57.5 µM
How it was run: (§1)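 Cell viability after 48 h drug treatment, ATPlite luminescence readout; five doses.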

CAOV3 = details: Gynecologic cancer cell panel viability, ATPlite luminescence, 48 h; series mostly up to 57.5 µM
How it was run: as §1

CASKI = details: Gynecologic cancer cell panel viability, ATPlite luminescence, 48 h; series mostly up to 57.5 µM
How it was run: as §1

Es-2 = details: Gynecologic cancer cell panel viability, ATPlite luminescence, 48 h; series mostly up to 57.5 µM
How it was run: as §1

HeLa = details: Gynecologic cancer cell panel viability, ATPlite luminescence, 48 h; series mostly up to 57.5 µM
How it was run: as §1

Hek293T = details: Gynecologic cancer cell panel viability, ATPlite luminescence, 48 h, control line for the selectivity index; series mostly up to 57.5 µM
How it was run: as §1

JEG-3 = details: Gynecologic cancer cell panel viability, ATPlite luminescence, 48 h; series mostly up to 57.5 µM
How it was run: as §1

OV90 = details: Gynecologic cancer cell panel viability, ATPlite luminescence, 48 h; series mostly up to 57.5 µM
How it was run: as §1

PA-1 = details: Gynecologic cancer cell panel viability, ATPlite luminescence, 48 h; series mostly up to 57.5 µM
How it was run: as §1

SKOV3 = details: Gynecologic cancer cell panel viability, ATPlite luminescence, 48 h; series mostly up to 57.5 µM
How it was run: as §1

Tov-21-G = details: Gynecologic cancer cell panel viability, ATPlite luminescence, 48 h; series mostly up to 57.5 µM
How it was run: as §1

Tov112D = details: Gynecologic cancer cell panel viability, ATPlite luminescence, 48 h; series mostly up to 57.5 µM
How it was run: as §1
% is set by controls: 0 for no effect and ±100 for the full control effect.

C[C@H]1CC[C@@]2(OC1)O[C@H]1CC3C4CC[C@H]5C[C@@H](O)[C@H](O)C[C@]5(C)C4=CC(=O)[C@]3(C)[C@H]1[C@@H]2C (stereo not given in full)
inactive: Potency (C33A) | Potency (CAOV3) | Potency (CASKI) | Potency (Es-2) | Potency (HeLa) | Potency (Hek293T) | Potency (JEG-3) | Potency (OV90) | Potency (PA-1) | Potency (SKOV3) | Potency (Tov-21-G) | Potency (Tov112D)

Cc1c2cc(c(C(=O)O)c1C)OC1OC(C(O)C(O)C1O)C(O)C(O)C1OC(O2)C(O)C(O)C1O (stereo not given)
inactive: Potency (C33A) | Potency (CAOV3) | Potency (CASKI) | Potency (Es-2) | Potency (HeLa) | Potency (Hek293T) | Potency (JEG-3) | Potency (OV90) | Potency (PA-1) | Potency (SKOV3) | Potency (Tov-21-G) | Potency (Tov112D)

CC1(C)CCCC2(C)C1CC=C1C(=O)OC(O)C12O (stereo not given)
inactive: Potency (C33A) | Potency (CAOV3) | Potency (CASKI) | Potency (Es-2) | Potency (HeLa) | Potency (Hek293T) | Potency (JEG-3) | Potency (OV90) | Potency (PA-1) | Potency (SKOV3) | Potency (Tov-21-G) | Potency (Tov112D)

C[C@@H]1C(=O)O[C@H](C)[C@H]1CC(=O)[C@](C)(O)[C@H]1CC[C@@]2(O)C3=CC(=O)[C@@H]4C[C@@H](O)[C@@H](O)C[C@]4(C)C3CC[C@]12C (stereo not given in full)
inactive: Potency (C33A) | Potency (CAOV3) | Potency (CASKI) | Potency (Es-2) | Potency (HeLa) | Potency (Hek293T) | Potency (JEG-3) | Potency (OV90) | Potency (PA-1) | Potency (SKOV3) | Potency (Tov-21-G) | Potency (Tov112D)

COc1ccc(C2(O)CCC(N3CC[C@@H](NC(=O)CNC(=O)c4cccc(C(F)(F)F)c4)C3)CC2)cn1 (stereo not given in full)
inactive: Potency (C33A) | Potency (CAOV3) | Potency (CASKI) | Potency (Es-2) | Potency (HeLa) | Potency (Hek293T) | Potency (JEG-3) | Potency (OV90) | Potency (PA-1) | Potency (SKOV3) | Potency (Tov-21-G) | Potency (Tov112D)

C/C=C/C=C/C=C/C(=O)OC1C=C(C=O)C(O)(C(=O)O)C2(C)CCCC(C)(C)C12 (stereo not given)
inactive: Potency (C33A) | Potency (CAOV3) | Potency (CASKI) | Potency (Es-2) | Potency (HeLa) | Potency (Hek293T) | Potency (JEG-3) | Potency (OV90) | Potency (PA-1) | Potency (SKOV3) | Potency (Tov-21-G) | Potency (Tov112D)

C[C@@H]1O[C@@H](O[C@H]2[C@H](O)[C@@H](C(=O)O)O[C@@H](O[C@H]3CC[C@@]4(C)C(CC[C@]5(C)C4CC=C4C6CC(C)(C)CC[C@]6(C(=O)O)CC[C@]45C)C3(C)C)[C@@H]2O[C@@H]2OC[C@@H](O)[C@H](O)[C@H]2O)[C@H](O)[C@H](O)[C@H]1O (stereo not given in full)
inactive: activity change, negative = cytotoxicity (C33A) 12.7% [at 11.6 µM] | activity change, negative = cytotoxicity (CAOV3) -1.86% [at 11.6 µM] | activity change, negative = cytotoxicity (CASKI) -0.197% [at 11.6 µM] | activity change, negative = cytotoxicity (Es-2) -1.84% [at 11.6 µM] | activity change, negative = cytotoxicity (HeLa) 10.5% [at 11.6 µM] | activity change, negative = cytotoxicity (Hek293T) 5.25% [at 11.6 µM] | activity change, negative = cytotoxicity (JEG-3) 3.19% [at 11.6 µM] | activity change, negative = cytotoxicity (OV90) 2.8% [at 11.6 µM] | activity change, negative = cytotoxicity (PA-1) 4.01% [at 11.6 µM] | activity change, negative = cytotoxicity (SKOV3) -0.245% [at 11.6 µM] | activity change, negative = cytotoxicity (Tov-21-G) 13.2% [at 11.6 µM] | activity change, negative = cytotoxicity (Tov112D) 4.42% [at 11.6 µM]

COC(=O)c1cc(OC)c(O[C@@H]2O[C@@H](C)[C@H](O)[C@@H](O)[C@H]2O)c(OC)c1
inactive: Potency (C33A) | Potency (CAOV3) | Potency (CASKI) | Potency (Es-2) | Potency (HeLa) | Potency (Hek293T) | Potency (JEG-3) | Potency (OV90) | Potency (PA-1) | Potency (SKOV3) | Potency (Tov-21-G) | Potency (Tov112D)

COC(=O)[C@@H](O)[C@H]1[C@@]2(C)CC3(O)[C@@H](C(=O)[C@H]2O)[C@]24O[C@]25CC(=O)O[C@@H](c2ccoc2)[C@]5(C)CCC4[C@]13C (stereo not given in full)
inactive: Potency (C33A) | Potency (CAOV3) | Potency (CASKI) | Potency (Es-2) | Potency (HeLa) | Potency (Hek293T) | Potency (JEG-3) | Potency (OV90) | Potency (PA-1) | Potency (SKOV3) | Potency (Tov-21-G) | Potency (Tov112D)

OC/C=C/c1ccc(O[C@@H]2O[C@H](CO)[C@@H](O)[C@H](O)[C@H]2O)cc1
inactive: Potency (C33A) | Potency (CAOV3) | Potency (CASKI) | Potency (Es-2) | Potency (HeLa) | Potency (Hek293T) | Potency (JEG-3) | Potency (OV90) | Potency (PA-1) | Potency (SKOV3) | Potency (Tov-21-G) | Potency (Tov112D)

C[C@@H]1C(=O)O[C@H]2C[C@]34[C@H]5C[C@@H](C(C)(C)C)[C@]36[C@@H](OC(=O)[C@H]6O)O[C@]4(C(=O)O5)[C@]21O
inactive: Potency (C33A) | Potency (CAOV3) | Potency (CASKI) | Potency (Es-2) | Potency (HeLa) | Potency (Hek293T) | Potency (JEG-3) | Potency (OV90) | Potency (PA-1) | Potency (SKOV3) | Potency (Tov-21-G) | Potency (Tov112D)

CC(=O)OCC1(O)CCC2C(COC3OC(CO)C(O)C(O)C3OC(=O)/C=C/c3ccc(O)cc3)=COC(OC(=O)CC(C)C)C21 (stereo not given)
inactive: Potency (C33A) | Potency (CAOV3) | Potency (CASKI) | Potency (Es-2) | Potency (HeLa) | Potency (Hek293T) | Potency (JEG-3) | Potency (OV90) | Potency (PA-1) | Potency (SKOV3) | Potency (Tov-21-G) | Potency (Tov112D)

O=C(CC(c1ccccc1)c1ccccc1)N1CCN(C(c2ccccc2)c2ccccc2)CC1
inactive: Potency (C33A) | Potency (CAOV3) | Potency (CASKI) | Potency (Es-2) | Potency (HeLa) | Potency (Hek293T) | Potency (JEG-3) | Potency (OV90) | Potency (PA-1) | Potency (SKOV3) | Potency (Tov-21-G) | Potency (Tov112D)

C[C@@H]1C(=O)O[C@H]2[C@H](O)C34[C@H]5C[C@@H](C(C)(C)C)C36[C@@H](OC(=O)[C@@H]6O)O[C@@]4(C(=O)O5)[C@@]12O (stereo not given in full)
inactive: Potency (C33A) | Potency (CAOV3) | Potency (CASKI) | Potency (Es-2) | Potency (HeLa) | Potency (Hek293T) | Potency (JEG-3) | Potency (OV90) | Potency (PA-1) | Potency (SKOV3) | Potency (Tov-21-G) | Potency (Tov112D)

CCOC(=O)c1cc(C#N)c(N2CCC(C(=O)NS(=O)(=O)Cc3ccccc3)CC2)nc1C
inactive: Potency (C33A) | Potency (CAOV3) | Potency (CASKI) | Potency (Es-2) | Potency (HeLa) | Potency (Hek293T) | Potency (JEG-3) | Potency (OV90) | Potency (PA-1) | Potency (SKOV3) | Potency (Tov-21-G) | Potency (Tov112D)

— PubChem BioAssay (NCATS)
